The panel holds about 83,000 compounds, 20% with a hit somewhere; the sample as a whole holds those more often.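 Values shown are percent growth following 48 h exposure of cells in 96-well plates to a single concentration of compound; below 10 was considered active.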 Unmarked numbers belong to inactive results. Active and inactive are the calls of the source.
test system: HL-60(TB) leukemia; assay: NCI-60 one-dose screen, 48 h (100 = growth as untreated, 0 = no growth, -100 = all killed); conditions: 10 µM unless noted

| Structure (SMILES) | growth |
| --- | --- |
| COc1ccc2[nH]c(O)c(C(=Nc3ccc(N(C)C(=O)CN4CCN(C)CC4)cc3)c3ccccc3)c2c1 | -14.9% (active) |
| O=C1/C(=C/c2ccc(O)cc2O)N=C2SCCCN12 | 100% |
| Cc1ccc(S(=O)(=O)Nc2cccc(Cn3c(=O)[nH]c4ccc(Oc5ncccn5)cc4c3=O)c2)cc1 | 65.3% |

— PubChem BioAssay (NCI)
